From PubChem BioAssay (Tox21) come the findings set out here.

SMILES strings stand for the structures. Inconclusive results are not listed. Unmarked numbers belong to inactive results. Active and inactive are the calls of the source. The call rests on the fitted dose curve; in most records, active means well fitted curve in the direction sought with a large enough effect in the repeat runs; inconclusive means weak or mixed curves; inactive means no such curve, though single readings can be large; an effect the other way counts as inactive or inconclusive.
On the % scale 0 is the no-effect control and ±100 the full control effect; potency means the concentration at half of the fitted maximal effect.

Chain of Luciferin 4-monooxygenase (Photinus pyralis) (P08659 whole entry, looked up): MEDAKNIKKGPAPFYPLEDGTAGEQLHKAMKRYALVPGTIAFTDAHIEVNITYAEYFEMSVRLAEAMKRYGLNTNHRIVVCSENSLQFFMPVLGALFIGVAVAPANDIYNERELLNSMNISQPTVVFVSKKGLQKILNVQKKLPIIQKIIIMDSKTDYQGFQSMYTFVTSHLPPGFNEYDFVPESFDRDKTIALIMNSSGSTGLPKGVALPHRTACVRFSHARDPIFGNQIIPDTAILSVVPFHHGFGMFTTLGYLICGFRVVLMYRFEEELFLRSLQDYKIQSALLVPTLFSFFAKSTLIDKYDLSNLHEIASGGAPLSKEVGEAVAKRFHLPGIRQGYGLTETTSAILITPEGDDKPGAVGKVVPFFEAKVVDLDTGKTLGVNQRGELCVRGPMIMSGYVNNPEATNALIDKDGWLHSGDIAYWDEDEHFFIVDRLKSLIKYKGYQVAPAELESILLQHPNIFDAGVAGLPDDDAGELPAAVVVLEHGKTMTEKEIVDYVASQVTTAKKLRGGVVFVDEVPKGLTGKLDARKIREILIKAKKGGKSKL

One experiment addresses Luciferin 4-monooxygenase (Photinus pyralis) (UniProt P08659). Nature of the experiment: qHTS assay to identify small molecule inhibitors of firefly luciferase (AID 1224835). Further: nearly all actives have a fitted effect of over 25% in size. Particulars: purified P. pyralis luciferase, luminescence inhibition; series mostly up to 115 µM; activity change, negative = inhibition: at the top concentration. In outline: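 Inhibition of purified Photinus luciferase is measured by luminescence. Substrate levels (D-luciferin, ATP) sit at their KM values. Each compound is tested in a concentration series.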
With `C/C=C/CO`, the “activity change, negative = inhibition” value is 0.759%.

On to `NC(=O)C(=O)N/N=C/c1ccc([N+](=O)[O-])o1`, for which the “activity change, negative = inhibition” value was 0.216% [at 52.9 µM].

With `COc1ccc(C#N)cc1`, the “activity change, negative = inhibition” value was -6.13%.

For `C=CC(C)C#N` (centres undefined), the “activity change, negative = inhibition” value was -0.123%.

For the compound `CN(C)CCN1CCOCC1`, the “activity change, negative = inhibition” value was 1.2%.

For the compound `O=C1OC(=O)c2ccc3c4c(ccc1c24)C(=O)OC3=O`, the “activity change, negative = inhibition” value was -0.353%.

As for `O=C1OC(=O)c2cccc3cccc1c23`, the “activity change, negative = inhibition” value was 1.09%.

As for `Cc1ccc(-n2[nH]c(C)c(N=Nc3cccc(-c4cccc(C(=O)O)c4)c3O)c2=O)cc1C`, the Potency is 38.9 µM (active).

As for `CCCCCCS`, the “activity change, negative = inhibition” value is 6.5%.

For `CC(C)(C)C1=CC(=O)C=C(C(C)(C)C)C1=O`, the “activity change, negative = inhibition” value is -0.207%.

Take `c1ccc2c(c1)CCC2`: the “activity change, negative = inhibition” value is 0.443%.

In the case of `CCN=C1C=CC(=C(c2ccc(N(CC)CC)cc2)c2ccc(N(CC)CC)cc2)c2ccccc21`, the Potency was 28.1 µM (active).

Take `CC(=O)c1ccccc1N`: the “activity change, negative = inhibition” value was -7.16%.

Turning to `N#CSCSc1nc2ccccc2s1`, the Potency is 35.6 µM (active).

Turning to `Nc1ncnc2c1ncn2[C@@H]1O[C@H](COP(=O)(O)O)[C@@H](O)[C@H]1O`, the “activity change, negative = inhibition” value is 6.64% [at 52.9 µM].

For `CC1CNCC(C)O1` (centres undefined), the “activity change, negative = inhibition” value is -0.247%.

On to `C[Si](C)O[Si](C)C`, for which the “activity change, negative = inhibition” value is -0.562%.

Take `ClC/C=C\CCl`: the “activity change, negative = inhibition” value is 1.14%.

For `CCCCCCCCCCCCOC(=O)c1cc(O)c(O)c(O)c1`, the Potency result is “inactive”.

In the case of `CC(C)=C1CC[C@@H](C)CC1=O`, the “activity change, negative = inhibition” value is 5.24%.

In the case of `C=C1C(C)(C)[C@@]2(Cl)C(Cl)[C@]1(Cl)C(Cl)(Cl)C2(Cl)Cl` (some centres undefined), the “activity change, negative = inhibition” value was 4.06%.

Take `CCCCN(C)C`: the “activity change, negative = inhibition” value is 2.53%.

For `CCc1cccc(C)c1`, the “activity change, negative = inhibition” value is 0.529%.

On to `CCO[Si](CCCSSSSCCC[Si](OCC)(OCC)OCC)(OCC)OCC`, for which the “activity change, negative = inhibition” value was -10.2%.

`CCN(CC)CCSC(=O)C(c1ccccc1)c1ccccc1`: the “activity change, negative = inhibition” value was -1.5% [at 52.9 µM].

With `C[C@]12CC[C@H]3C(=CCc4cc(O)ccc43)[C@@H]1CCC2=O`, the Potency is 35.6 µM (active).

With `OCCCS`, the “activity change, negative = inhibition” value was 1.97%.

For `CCN(CC)CCOC(=O)C1(C2CCCCC2)CCCCC1`, the “activity change, negative = inhibition” value was 1.59% [at 52.9 µM].

In the case of `CCc1ccc(C)nc1`, the “activity change, negative = inhibition” value is -0.389%.

As for `CCC1(c2cnc[nH]2)Cc2ccccc2C1`, the “activity change, negative = inhibition” value is -2.22% [at 52.9 µM].

`O=S(O)O`: the activity change, negative = inhibition is -0.0072% [at 23.6 µM].

Turning to `CCCC(C)CCC(C)=O` (centres undefined), the “activity change, negative = inhibition” value is 6.9%.

With `CC(=O)Oc1ccc(C2(c3ccc(OC(C)=O)cc3)Oc3ccccc3NC2=O)cc1`, the “activity change, negative = inhibition” value was 0.608% [at 52.9 µM].

Turning to `SCCCCCCCCS`, the “activity change, negative = inhibition” value was 4.06%.

Turning to `CSc1c(Cl)c(Cl)c(Cl)c(Cl)c1Cl`, the “activity change, negative = inhibition” value is 7.78%.

Regarding `CCCCCCCCCCCC(=O)N(CC)CC`, the “activity change, negative = inhibition” value was -10.4%.

Test system in a further experiment: not listed separately
Nature of the experiment: qHTS assay to identify small molecule agonists of the constitutive androstane receptor (CAR) signaling pathway - cell viability counter screen (AID 1224836). Further: nearly all actives have a fitted effect of over 45% in size. As to conditions: HepG2-CYP2B6-hCAR viability, CellTiter-Fluor, 23 h, PK11195 added to every well; series mostly up to 92.4 µM; viability change, negative = cytotoxic: at the top concentration. An outline of the steps: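 HepG2-CYP2B6-hCAR, 2500 cells/well, 4 h pre-incubation; cpd 15 conc + PK11195 0.75 uM final; 23 h, 37 C/5% CO2; CellTiter-Fluor, fluorescence.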
Background: Quantitative high-throughput screening tests each substance at several concentrations.
In the case of `C/C=C/CO`, the “viability change, negative = cytotoxic” value was 3.27%.

On to `NC(=O)C(=O)N/N=C/c1ccc([N+](=O)[O-])o1`, for which the “viability change, negative = cytotoxic” value was -0.436% [at 42.5 µM].

For `COc1ccc(C#N)cc1`, the “viability change, negative = cytotoxic” value is 3.11%.

In the case of `C=CC(C)C#N` (centres undefined), the “viability change, negative = cytotoxic” value was -2.02%.

As to `CN(C)CCN1CCOCC1`, the “viability change, negative = cytotoxic” value was 13.3%.

On to `O=C1OC(=O)c2ccc3c4c(ccc1c24)C(=O)OC3=O`, for which the “viability change, negative = cytotoxic” value was -6.14%.

With `O=C1OC(=O)c2cccc3cccc1c23`, the “viability change, negative = cytotoxic” value was -12.9%.

Consider `Cc1ccc(-n2[nH]c(C)c(N=Nc3cccc(-c4cccc(C(=O)O)c4)c3O)c2=O)cc1C`, for which the “viability change, negative = cytotoxic” value was 0.28% [at 42.5 µM].

`CCCCCCS`: the “viability change, negative = cytotoxic” value was 0.471%.

As for `CC(C)(C)C1=CC(=O)C=C(C(C)(C)C)C1=O`, the “viability change, negative = cytotoxic” value was 0.563%.

On to `c1ccc2c(c1)CCC2`, for which the “viability change, negative = cytotoxic” value was 4%.

Regarding `CCN=C1C=CC(=C(c2ccc(N(CC)CC)cc2)c2ccc(N(CC)CC)cc2)c2ccccc21`, the Potency is 6.08 µM (active).

Turning to `CC(=O)c1ccccc1N`, the “viability change, negative = cytotoxic” value is -1.69%.

In the case of `N#CSCSc1nc2ccccc2s1`, the Potency is 61.1 µM (active).

As for `Nc1ncnc2c1ncn2[C@@H]1O[C@H](COP(=O)(O)O)[C@@H](O)[C@H]1O`, the “viability change, negative = cytotoxic” value is 0.735% [at 42.5 µM].

As to `CC1CNCC(C)O1` (centres undefined), the “viability change, negative = cytotoxic” value is 6.48%.

For the compound `C[Si](C)O[Si](C)C`, the “viability change, negative = cytotoxic” value is 0.883%.

On to `ClC/C=C\CCl`, for which the “viability change, negative = cytotoxic” value was 0.171%.
